JMJD2A Tudor inh = qHTS Assay for Inhibitors of JMJD2A-Tudor Domain; Lysine-specific demethylase 4A (Homo sapiens), O75164; AlphaScreen JMJD2A-Tudor / H3K4me3 peptide binding; Potency, µM (doses to about 114 µM), for inactives: at the highest dose activity change, negative = inhibition, actives largely listed as inhibitors; 390,000 tested, 4.4% active; further: on the % scale 0 is the no-effect control and ±100 the full control effect; nearly all actives have a fitted effect of over 50% in size
PLK1 PBD block = qHTS for Inhibitors of PLK1-PDB (polo-like kinase 1 - polo-box domain): Primary Screen; AID 720504, 2013; 360,000 tested, 2.8% active; Potency, µM, inactives show max response, negative = inhibition, hits mostly inhibitors; Plk1 PBD binding of FITC phosphopeptide, fluorescence polarization; further: series mostly up to about 57 µM; on the % scale 0 is the no-effect control and ±100 the full control effect; nearly all actives have a fitted effect of over 65% in size
G9a block = qHTS Assay for Inhibitors of Histone Lysine Methyltransferase G9a. Histone-lysine N-methyltransferase EHMT2 (Homo sapiens), Q96KQ7. G9a H3K9 monomethylation, AlphaScreen, 2 h. Potency, µM (top dose mostly 102 µM), for inactives: top-dose activity, negative = inhibition, most hits filed as inhibitors. 350,000 tested, 8.8% active. AID 504332, 2011; further: on the % scale 0 is the no-effect control and ±100 the full control effect; nearly all actives have a fitted effect of over 75% in size
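G9a (20 nM) was preincubated 15 min with compound, then reacted 2 h at room temperature with 500 nM biotin-H3K9 peptide and 20 µM SAM. Monomethyl-H3K9 detected by AlphaScreen using anti-H3K9me1 antibody.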
BAZ2B inh = qHTS Assay for Inhibitors of BAZ2B; AlphaScreen BAZ2B-H3K14Ac peptide displacement; Potency, µM (titrated, usually from 114 µM), for inactives: at the top dose activity change, negative = inhibition, usual class: inhibitors; 360,000 tested, 4.4% active; AID 504333, 2011; further: on the % scale 0 is the no-effect control and ±100 the full control effect; nearly all actives have a fitted effect of over 60% in size
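BAZ2B 50 nM plus b-H3(5-23)K14Ac 50 nM, PBS pH 7.4/0.01% Tween-20, 30 min RT; compound added (max 110 uM), 30 min RT; streptavidin donor/Ni-chelate acceptor beads 10 ug/mL final, 20 min dark; AlphaScreen read.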
Sfp PPTase inh = qHTS Assay for Inhibitors of Bacillus subtilis Sfp phosphopantetheinyl transferase (PPTase); AID 1490, 2009; 310,000 tested, 3.5% active; 4'-phosphopantetheinyl transferase ffp (Bacillus subtilis), Q9F4F7; Potency, µM, for the others: largest response in the series, negative = inhibition, most hits filed as inhibitors; Biochemical Sfp PPTase activity, qHTS;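 further: the enzyme is Sfp with the accession as filed and its product quenches rhodamine fluorescence; 0% = enzyme reaction without inhibitor and -100% = no enzyme wells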
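Sfp 15 nM + cpd, 15 min RT; start w/ rhodamine-CoA 5 uM, BHQ-2-YbbR 12.5 uM (final); 50 mM Hepes pH 7.6, 10 mM MgCl2, 0.01% NP-40, 0.01% BSA; read 525/598 nm at 0 and 30 min.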
HP1b binding inh = HTS for Inhibitors of HP1-beta Chromodomain Interactions with Methylated Histone Tails | AlphaScreen HP1-beta / biotin-H3K9me3 peptide binding | Potency, µM (doses to about 114 µM), without a hit: at the highest dose activity change, negative = inhibition, most hits filed as inhibitors | 390,000 tested, 0.56% active; further: nearly all actives have a fitted effect of over 70% in size
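HP1-beta protein (50 nM final) preincubated 30 min at room temperature with biotinylated H3(1-18)K9me3 peptide (50 nM) in PBS pH 7.4, 0.01% Tween-20, then compound added for 30 min. AlphaScreen streptavidin donor/nickel chelate acceptor beads (10 ug/mL final), 30 min dark, luminescence read.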
* marks the source's active call; other numbers are inactive results; ! = a repeat was not active; [ ] = remark or other dose. This is a sample that favours compounds with a hit; in the whole collection about 12% have one here. The call rests on the fitted dose curve; in most records, active means well fitted curve in the direction sought with a large enough effect; inconclusive means small, poorly fitted or top-dose-only effect, or another doubt; inactive means no such curve, though single readings can be large; an effect the other way counts as inactive or inconclusive. Potency means the concentration at half of the fitted maximal effect.

Screening O=C(O)c1cccc2c(-c3ccccc3)c(-c3ccccc3)[nH]c12 returned JMJD2A Tudor inh inconclusive, PLK1 PBD block 24µM*, BAZ2B inh inconclusive, Sfp PPTase inh -2% and HP1b binding inh -25%.
Screening CCOC(=O)C1CCN(Cc2ccc(O)c(OC)c2)CC1 returned JMJD2A Tudor inh 3.2µM*, PLK1 PBD block 0%, G9a block 32µM*, BAZ2B inh inconclusive, Sfp PPTase inh -4% and HP1b binding inh inconclusive.
CCSc1nc2ccccc2n1C(=O)/C=C/c1ccc(OC)c(OC)c1 was read as JMJD2A Tudor inh -11%, PLK1 PBD block -4%, G9a block inconclusive, BAZ2B inh -5%, Sfp PPTase inh 56µM* and HP1b binding inh 10%.
For C(=N\NC1=Nc2cccc3cccc1c23)/c1cccnc1 the results were JMJD2A Tudor inh inconclusive, PLK1 PBD block 8%, G9a block inconclusive, BAZ2B inh 40µM*, Sfp PPTase inh inconclusive and HP1b binding inh -31%.
For CCCS(=O)(=O)NC(=O)C1(C)CCN(C(=O)c2cc(C)oc2C)C1 (stereo not given) the results were PLK1 PBD block -6%.
For COc1cc(NC2=Nc3cccc4cccc2c34)cc(OC)c1OC the results were JMJD2A Tudor inh inconclusive, PLK1 PBD block 0%, G9a block 50µM*, BAZ2B inh 50µM*, Sfp PPTase inh -2% and HP1b binding inh inconclusive.
Cc1ccc(C(=O)NC(c2ccccc2)C(Cl)Cl)cc1 (stereo not given) was read as JMJD2A Tudor inh 5%, PLK1 PBD block 2%, G9a block 50µM*, BAZ2B inh -1%, Sfp PPTase inh -9% and HP1b binding inh 46%.
COC(=O)/C=C1/S/C(=N/N=C/c2ccco2)NC1=O was read as JMJD2A Tudor inh -20%, PLK1 PBD block -2%, BAZ2B inh -15%, Sfp PPTase inh 8% and HP1b binding inh 7%.
`CC(C)n1c(=S)[nH]c2scc(-c3cccs3)c2c1=O` gave JMJD2A Tudor inh inconclusive, PLK1 PBD block 27µM*, G9a block 28µM*, BAZ2B inh 50µM*, Sfp PPTase inh 40µM* and HP1b binding inh -15%.
Cc1ccc(N(Cc2cc3ccc(C)cc3[nH]c2=O)S(C)(=O)=O)c(C)c1 was read as JMJD2A Tudor inh -6%[11.4 µM], PLK1 PBD block -25%, G9a block -38%, BAZ2B inh -18%, Sfp PPTase inh 19% and HP1b binding inh -9%.
Screening Cc1ccc(S(=O)(=O)n2nc(C)c(S(=O)(=O)N3CCOCC3)c2C)cc1 returned JMJD2A Tudor inh inconclusive, PLK1 PBD block 1%, G9a block 35µM*, BAZ2B inh inconclusive, Sfp PPTase inh 10% and HP1b binding inh 48%.
CNc1ncncc1-c1ccccc1OC was read as Sfp PPTase inh -9%.
`CCCCN1CC(COCc2ccccc2)Oc2cc(Br)ccc2S1(=O)=O` (stereo not given) gave JMJD2A Tudor inh 19%, PLK1 PBD block -8% and HP1b binding inh 60%.
CN(C)S(=O)(=O)c1cccc(NC(=O)COC(=O)COc2ccc(Br)cc2)c1 was read as JMJD2A Tudor inh -17%[11.4 µM], PLK1 PBD block 27µM*, G9a block 14%[12.7 µM], BAZ2B inh 0%, Sfp PPTase inh 22% and HP1b binding inh 12%.
For O=C(NCc1cccc(F)c1)c1ccc(CS(=O)c2ccccc2Cl)o1 (stereo not given) the results were JMJD2A Tudor inh 5%, G9a block -17%[59 µM], BAZ2B inh -24% and HP1b binding inh 40%.
For COc1ccccc1/C=C/c1nc(S(=O)(=O)c2ccccc2)c(NCCN(C)C)o1 the results were JMJD2A Tudor inh inconclusive, PLK1 PBD block 30µM*, G9a block inconclusive, BAZ2B inh -18%, Sfp PPTase inh -2% and HP1b binding inh 29%.
For CN1CCN(C(=O)c2ccc(C(C)(C)C)cc2)CC1 the results were JMJD2A Tudor inh -19%, PLK1 PBD block -4%, G9a block 16%[59 µM], BAZ2B inh 79µM*, Sfp PPTase inh 10% and HP1b binding inh 51%.
Screening CN(Cc1cccs1)C(=O)COc1cccc2c1OC(C)(C)C2 returned JMJD2A Tudor inh 0%, PLK1 PBD block 9% and HP1b binding inh 39%.
For CCOc1ccc(N=CNc2ccc(OCC)cc2)cc1 the results were JMJD2A Tudor inh inconclusive, PLK1 PBD block -2%, G9a block -7%, BAZ2B inh inconclusive, Sfp PPTase inh 6% and HP1b binding inh 5%.
Screening CCOC(=O)c1ccc(NC(=O)N2CCN(c3ccccc3OC)CC2)cc1 returned JMJD2A Tudor inh 79µM*, PLK1 PBD block -16%, G9a block 0%, BAZ2B inh -28%, Sfp PPTase inh -1% and HP1b binding inh -6%.
For CC(C)c1ccc(OCC(=O)Nc2c(Cl)ccc3nsnc23)cc1 the results were JMJD2A Tudor inh -18%, G9a block 8%[59 µM], BAZ2B inh -2% and HP1b binding inh 20%.
COc1ccccc1/C=C\C=N\n1c(C2CCCCC2)n[nH]c1=S was read as JMJD2A Tudor inh -22%, PLK1 PBD block inconclusive, G9a block -5%[0.0925 µM], BAZ2B inh inconclusive, Sfp PPTase inh -25% and HP1b binding inh inconclusive.

Screening results: PubChem, National Center for Advancing Translational Sciences (NCATS)
